LYPLA1 inh = blocks human lysophospholipase 1, a PME1 counter-screen; O75608; recombinant LYPLA1, FP-Rh probe fluorescence polarization; inhibition, % at 5.9 µM; 0.16% of 320,000 active; AID 2174;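 active means inhibition above the mean of all tested compounds plus 3 SD, set per campaign, cut at about 14% in these data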;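 further: inhibitors block serine hydrolase probe labeling of LYPLA1 so polarization falls; 0% = enzyme with DMSO and 100% = wells lacking LYPLA1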
Target sequence (O75608 whole entry, looked up): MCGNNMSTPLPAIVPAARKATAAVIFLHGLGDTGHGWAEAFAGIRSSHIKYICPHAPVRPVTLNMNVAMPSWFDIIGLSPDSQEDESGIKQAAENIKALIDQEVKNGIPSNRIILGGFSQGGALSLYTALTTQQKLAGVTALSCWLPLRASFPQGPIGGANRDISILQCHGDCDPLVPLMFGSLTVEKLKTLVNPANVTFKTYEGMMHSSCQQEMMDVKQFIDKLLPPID
GSTO1 counter = blocks human GSTO1 in RBBP9 counter-screen; P78417; recombinant GSTO1, activity-based probe fluorescence polarization; 1.1% of 300,000 active; inhibition, % at 5.96 µM;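 active means inhibition above the campaign mean inhibition plus 3 SD, cut at about 35% in these data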;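 further: 0% = GSTO1-1 with DMSO and 100% = wells lacking GSTO1-1 enzyme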
Target sequence (P78417 whole entry, looked up): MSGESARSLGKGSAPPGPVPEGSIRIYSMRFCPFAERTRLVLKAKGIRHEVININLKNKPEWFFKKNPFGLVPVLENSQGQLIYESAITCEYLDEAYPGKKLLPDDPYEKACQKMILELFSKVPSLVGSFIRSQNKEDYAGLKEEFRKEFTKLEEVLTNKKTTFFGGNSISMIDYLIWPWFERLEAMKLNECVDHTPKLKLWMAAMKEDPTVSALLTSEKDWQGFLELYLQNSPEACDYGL
LYPLA2 inh = blocks human lysophospholipase 2, a PME1 counter-screen. O95372. recombinant LYPLA2, FP-Rh probe fluorescence polarization. inhibition, % at 5.9 µM. 0.38% of 320,000 active. AID 2177;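 active means inhibition above the screen-wide mean plus 3 SD, limit set per campaign, cut at about 26% in these data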;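 further: 0% = LYPLA2 with DMSO and 100% = wells lacking LYPLA2 enzyme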
Target sequence (O95372 whole entry, looked up): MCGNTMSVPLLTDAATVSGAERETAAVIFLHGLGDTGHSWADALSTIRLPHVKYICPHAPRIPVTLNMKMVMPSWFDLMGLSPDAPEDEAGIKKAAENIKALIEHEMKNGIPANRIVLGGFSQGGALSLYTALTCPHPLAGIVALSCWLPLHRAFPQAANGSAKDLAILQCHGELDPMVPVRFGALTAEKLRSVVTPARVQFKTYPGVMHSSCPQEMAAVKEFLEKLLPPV
PAD4 inh = PAD4 (human) enzyme inhibition | 0.41% of 330,000 active | recombinant PAD4, RCA probe fluorescence polarization | AID 485272 | Q9UM07 | inhibition, % at 6.36 µM;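 active means percent inhibition above a cutoff equal to the mean of all tested compounds plus 3 SD, cut at about 15% in these data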;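 further: 0% = PAD4 with RCA probe and DMSO and 100% = probe without PAD4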
PME-1 inh = blocks human protein phosphatase methylesterase 1; Q9Y570; recombinant PME-1, FP-Rh probe fluorescence polarization; inhibition, % at 5.9 µM; 0.53% of 320,000 active;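 active means inhibition above the campaign mean of all compounds plus 3 SD, cut at about 26% in these data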;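 further: competitive labeling of PME-1 active site by serine hydrolase directed probe; 0% = PME-1 with DMSO and 100% = wells lacking PME-1 enzyme; inhibitors block probe labeling so polarization falls and inhibition rises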
Fam108B counter = counter-screen for RBBP9 inhibitors: inhibitors of mouse Fam108B. recombinant Fam108B, FP-Rh probe fluorescence polarization. inhibition, % at 9.51 µM. 0.33% of 300,000 active. AID 1947;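 active means inhibition above the screen mean inhibition plus 3 SD, computed separately per campaign, cut at about 18% in these data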;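 further: inhibitors lower polarization as less probe binds the enzyme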
GSTO1 confirm = GSTO1 (human) inhibition, confirmation; shares compounds with GSTO1 counter; recombinant GSTO1, probe fluorescence polarization; inhibition, % at 5.96 µM; 54% of 2,400 active; AID 2176;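 active means inhibition above the primary screen's cutoff, its mean inhibition plus 3 SD, cut at about 35% in these data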;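 further: loss of polarization as inhibitors block binding of rhodamine sulfonate ester activity probe; 0% = GSTO1 with DMSO and 100% = wells lacking GSTO1 enzyme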
GSTO1 recomb ABPP = inhibitors of recombinant human GSTO1; gel ABPP SE-Rh probe fluorescence; shares compounds with GSTO1 counter; 30% of 130 active; inhibition, % at 1 µM; AID 463110;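 active means inhibition of the enzyme GSTO1 above about 75%, limit read from the data; inactive means inhibition below that limit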
Numbers without * were called inactive; . = not tested or not shown. Sampled rows, rich in hits. Any-hit rate of the full collection: about 1.8%.

SMILES	LYPLA1 inh	GSTO1 counter	LYPLA2 inh	PAD4 inh	PME-1 inh	Fam108B counter	GSTO1 confirm	others
COc1ccc(N(C)C(=O)c2sc(Cl)nc2C)cc1	-2.6	6.5	1.5	-3.0	-1.2	2.8	.
Cc1noc(NS(=O)(=O)c2ccc(NC(=O)c3cccc(S(=O)(=O)Nc4ccccc4F)c3)cc2)c1C	.	.	.	2.6	.	.	.
COc1ncc(C2=CC(=O)CC(C)(C)C2)cn1	0.7	.	9.3	3.4	-5.4	.	.
N#C/C(=C(/O)CCl)c1nc2ccccc2[nH]1	-2.5	83.9*	-7.3	-3.3	6.6	5.1	93.6*
COc1ccc(CCNC(=O)c2cccc(NS(=O)(=O)c3ccccc3F)c2)cc1OC	2.5	3.4	-5.6	-2.8	2.4	2.9	.
NS(=O)(=O)c1ccc(CCNC(=O)c2ccc(NS(=O)(=O)c3ccc4[nH]c(=O)[nH]c4c3)cc2)cc1	-0.6	-19.7	-3.9	-6.0	-5.8	2.7	.
[O-][N+]1=c2ccc(Nc3ccccc3)cc2=NC12CCCCC2	0.3	57.9*	1.7	5.7	4.1	5.3	34.9*
Cc1ccc(NC2=C(N3CCOCC3)C(=O)c3ccccc3C2=O)cc1	3.2	48.0*	6.1	-12.6	6.8	10.7	21.1
CC1=NN(c2ccccc2)C(=O)/C1=C/C=C/c1ccccc1	-2.2	16.2	1.9	1.9	16.2	6.9	.
O=C1CC(c2ccccc2)CC(O)=C1C=Nc1ccc(O)cc1 (stereo unspecified)	-1.1	56.4*	6.8	-1.1	-0.9	-4.5	5.7
Cc1ccc(NC(=O)CC(=O)Nc2ccc(C)c(C)c2)cc1C	-7.6	-2.0	-10.1	-1.3	-11.3	-8.8	.
O=C(CSc1nnc(-c2ccco2)c(-c2ccco2)n1)Nc1ccccc1	-3.5	42.0*	1.9	-4.6	4.8	15.3	29.9
CCC(SC1=NCCS1)C(=O)Nc1nnc(-c2ccccc2OC)s1 (stereo unspecified)	-5.6	59.5*	-6.8	10.6	-10.3	-2.7	60.6*
CC(=O)Nc1ccc(Sc2ccccc2C(=O)O)cn1	2.9	44.3*	4.5	-4.4	1.6	0.2	25.5
COCCCn1c(SCC(=O)NC2CCCC2)nnc1-c1ccncc1	1.8	1.6	-1.2	0.1	-3.8	-1.0	.
Cc1cc(C(=O)NNC(=O)c2ccc(Cl)cc2)no1	0.3	48.0*	3.2	-1.1	5.3	3.1	6.7
CC(=O)Oc1ccc(-c2cc3c(OC(C)=O)cc(OC(C)=O)cc3oc2=O)cc1	-1.1	43.5*	4.1	2.4	3.2	2.0	11.2
Cc1occc1C(=O)NNC(=O)CN1C(=O)NC(C)(c2ccccc2)C1=O (stereo unspecified)	4.2	-4.6	1.8	-1.2	-0.2	0.1	.
CCOc1ccc(C(=O)NNC(=O)CN2C(=O)C3CC=CCC3C2=O)cc1OC (stereo unspecified)	.	.	.	0.0	.	.	.
CC1=CC(C)(C)N(C(=O)CCl)c2ccccc21	3.0	65.1*	-4.2	3.6	-10.9	-2.3	57.9*	GSTO1 recomb ABPP=31.0
CC(C)C1=Nc2cccc3cccc(c23)N1	-2.1	15.6	-4.6	-0.1	4.5	0.6	.
Oc1ccc(/C=N/N(c2ccccc2)c2ccccc2)c(O)c1O	-9.4	50.8*	-2.6	-7.0	2.5	4.5	5.1
CC1=CC(C)(C)Nc2ccc(C)cc21	-1.0	-3.9	3.4	-1.0	-1.7	0.9	.
O=C(O)c1cccc(N2C(=O)c3cc([N+](=O)[O-])cc4cc([N+](=O)[O-])cc(c34)C2=O)c1	-0.9	70.6*	3.0	41.7*	8.2	15.1	40.4*
Cc1ccccc1NC(=O)C(Cl)=C(Cl)Cl	-0.7	43.8*	-5.0	1.9	-5.2	-2.0	24.2
SMILES	LYPLA1 inh	GSTO1 counter	LYPLA2 inh	PAD4 inh	PME-1 inh	Fam108B counter	GSTO1 confirm	others
COc1cc(/C=N/Nc2ccc([N+](=O)[O-])cc2S(=O)(=O)N2CCOCC2)cc(OC)c1OC	2.2	4.4	1.2	-1.2	1.3	0.2	.
CC(C)CC1Nc2ccc(C(=O)NCc3ccc4c(c3)OCO4)cc2NC1=O (stereo unspecified)	-3.3	44.8*	2.8	6.3	-8.4	2.7	31.8
Cc1ccccc1NC(=O)CSc1nnc(-c2ccco2)c(-c2ccco2)n1	-4.8	54.5*	-0.6	-7.6	6.1	6.6	17.8
Cc1c(C(=O)N2CCN(c3ncccn3)CC2)oc2c(Cl)cccc12	-1.3	7.9	-5.6	3.3	2.0	-1.7	.
COc1ccccc1CNc1ccc(N2CCCCC2)cc1	-3.0	50.8*	-2.0	-9.2	-1.7	5.0	7.0
CC(=O)Oc1cc2cccc(OC(C)=O)c(=O)c2c(OC(C)=O)c1OC(C)=O	-3.8	67.0*	-0.8	-3.8	6.0	4.9	54.7*
O=c1oc2ccccc2c2oc3cc(O)c(O)cc3c12	-15.8	48.9*	-13.8	4.4	3.1	15.9	13.7
COCCN1CN(S(=O)(=O)c2cccc(Cl)c2)c2nc3ccccc3nc21	2.7	-3.8	4.8	-3.9	16.6	2.1	.
CC(=O)Nc1nc(-c2ccc(Cl)cc2)nc(C)c1C(C)=O	-2.4	43.8*	-7.7	0.3	-3.2	1.1	4.1
COc1ccc(-c2n[nH]c(C)c2-c2cc(OC)ccc2O)cc1	-1.0	3.1	-2.0	-2.6	-3.5	1.7	.
N/C(CSc1ccc(Cl)cc1)=N\S(=O)(=O)c1ccc(Cl)cc1	2.9	14.5	4.7	0.2	4.1	1.7	.
Cc1cc2c(cc1S(=O)(=O)NCCc1ccc(Cl)cc1)OCC(=O)N2	-3.2	2.0	1.5	0.6	-3.6	5.2	.
COc1ccc(CCNC(=O)c2c[nH]c3ccccc3c2=O)cc1OC	-0.3	2.2	2.7	0.1	-4.2	1.2	.
S=c1[nH]nc(-c2cc(-c3ccccc3)n[nH]2)n1/N=C/c1ccc(Cl)cc1	-4.2	-12.4	-10.1	5.9	15.9	-0.2	.
CCCC1NC(=S)N(C2CCCCC2)C1=O (stereo unspecified)	2.6	40.2*	4.8	-0.5	-4.1	-1.2	2.9
CC(=O)Oc1ccc(/C=C(\NC(=O)c2ccco2)C(=O)NCc2ccco2)cc1	6.2	9.0	2.4	-4.1	-3.1	1.5	.
O=C1CCCC2=C1C(c1ccc(O)c(O)c1)Nc1ccc3ccccc3c12 (stereo unspecified)	-6.7	66.7*	-12.5	-2.1	-0.6	-3.1	8.6

From PubChem
